Tests used:
HCI01 = cells of a triple-negative basal-like breast cancer xenograft; test: cell viability of combination (% of vehicle); higher = less cytotoxic; conditions: 1 µM; 72 h; partner dose: 10 nM
Description: (§1)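 PDX cells were treated for 72 h with each drug at 1 µM plus carfilzomib (10 nM; 100 nM for WHIM2). Luciferase viability is expressed as percent of vehicle.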

UCD52 = cells of a triple-negative basal-like breast cancer xenograft; test: as above; conditions: 1 µM; 72 h; partner dose: 10 nM
Description: as §1

SMILES	cell viability of combination (HCI01)	cell viability of combination (UCD52)
CCCCCCCCOc1ccccc1C(=O)Nc1ccc(C(=O)OCC[N+](C)(CC)CC)cc1.[Br-] [Otilonium Bromide] + CC(C)C[C@H](NC(=O)[C@H](CCc1ccccc1)NC(=O)CN1CCOCC1)C(=O)N[C@@H](Cc1ccccc1)C(=O)N[C@@H](CC(C)C)C(=O)[C@@]1(C)CO1 [Carfilzomib]	81.5	67
Cc1nc(NC(=O)N2CCCC2C(N)=O)sc1-c1ccnc(C(C)(C)C(F)(F)F)c1 (centres undefined) + CC(C)C[C@H](NC(=O)[C@H](CCc1ccccc1)NC(=O)CN1CCOCC1)C(=O)N[C@@H](Cc1ccccc1)C(=O)N[C@@H](CC(C)C)C(=O)[C@@]1(C)CO1 [Carfilzomib]	62.6	42.3
CC(O)C(=O)O.CCOc1ccc2nc3cc(N)ccc3c(N)c2c1.O [Ethacridine lactate monohydrate] + CC(C)C[C@H](NC(=O)[C@H](CCc1ccccc1)NC(=O)CN1CCOCC1)C(=O)N[C@@H](Cc1ccccc1)C(=O)N[C@@H](CC(C)C)C(=O)[C@@]1(C)CO1 [Carfilzomib]	74.3	66.7
Cc1ccc(-n2[nH]c(C)c(NN=C3C=CC=C(c4cccc(C(=O)O)c4)C3=O)c2=O)cc1C [Eltrombopag] + CC(C)C[C@H](NC(=O)[C@H](CCc1ccccc1)NC(=O)CN1CCOCC1)C(=O)N[C@@H](Cc1ccccc1)C(=O)N[C@@H](CC(C)C)C(=O)[C@@]1(C)CO1 [Carfilzomib]	74.8	58.8
CNC(=O)c1cc(Oc2ccc(NC(=O)Nc3ccc(Cl)c(C(F)(F)F)c3)cc2)ccn1 [Sorafenib] + CC(C)C[C@H](NC(=O)[C@H](CCc1ccccc1)NC(=O)CN1CCOCC1)C(=O)N[C@@H](Cc1ccccc1)C(=O)N[C@@H](CC(C)C)C(=O)[C@@]1(C)CO1 [Carfilzomib]	69	49
CC(C)CC(NC(=O)CNC(=O)c1cc(Cl)ccc1Cl)B(O)O (centres undefined) + CC(C)C[C@H](NC(=O)[C@H](CCc1ccccc1)NC(=O)CN1CCOCC1)C(=O)N[C@@H](Cc1ccccc1)C(=O)N[C@@H](CC(C)C)C(=O)[C@@]1(C)CO1 [Carfilzomib]	43.7	19.8
CN(C)c1ccc(O)c2c1CC1CC3C(N(C)C)C(=O)C(C(N)=O)=C(O)C3(O)C(=O)C1=C2O.Cl (centres undefined) [Minocycline HCl] + CC(C)C[C@H](NC(=O)[C@H](CCc1ccccc1)NC(=O)CN1CCOCC1)C(=O)N[C@@H](Cc1ccccc1)C(=O)N[C@@H](CC(C)C)C(=O)[C@@]1(C)CO1 [Carfilzomib]	83.9	65.9
